# In PubChem BioAssay (NCATS):
# “And” between values parts separate entries of the source, which are not always exact repeats. Equal entries are not always repeated. Records with an inconclusive call do not appear. A structure can be active in one record and inactive in another. The source made the active and inactive calls. The call rests on the fitted dose curve; in most records, active means well fitted inhibition curve with a large enough effect; inconclusive means small, poorly fitted or top-dose-only effect; inactive means no such curve, though single readings can be large or run the other way.
# Target: Retinal dehydrogenase 2 (Homo sapiens) (UniProt O94788)
# Test: qHTS for Inhibitors of the Aldehyde Dehydrogenase Family (ALDH1A2) Confirmation screens (AID 2061314)
# Conditions: ALDH1A2 enzyme inhibition qHTS confirmation; series mostly up to 45.9 µM
# Further: nearly all actives have a fitted effect of over 65% in size.
# Potency means the concentration at half of the fitted maximal effect.
row,SMILES,Potency
1,CN1CC[C@@]2(C)c3cc(OC(=O)Nc4ccccc4)ccc3N(C)[C@@H]12,inactive and 5.65 µM (active)
2,CN1CC[C@@]2(C)c3cc(O)ccc3N(C)C12 (stereo partly drawn),4.49 µM (active)
3,CN1CCc2cc(O)cc3c2[C@H]1Cc1ccc(O)c(O)c1-3,inactive

# Target: Aldehyde dehydrogenase 1A1 (Homo sapiens) (UniProt P00352)
# Test: qHTS for Inhibitors of the Aldehyde Dehydrogenase Family (ALDH1A1) Confirmatory screens (AID 2061316)
# Conditions: ALDH inhibition qHTS; series mostly up to 47.3 µM
row,SMILES,Potency
1,N#CC(C#N)=Cc1ccc(O)c(O)c1,20.1 µM (active)
2,CN(N=O)c1cc(O)ccc1O,2.25 µM (active)
3,Cc1ncc(CNC(=O)N(CCCl)N=O)c(N)n1,inactive
4,CN1CCc2cc(O)cc3c2[C@H]1Cc1ccc(O)c(O)c1-3,inactive
5,C[N+](C)(C)CC#CCOC(=O)Nc1cccc(Cl)c1,22.5 µM (active)
